This passage reports outcome and Potency results from PubChem BioAssay (NCATS).

Records with an inconclusive call do not appear. Calls of active or inactive are those of the source. Calls come from the whole dose curve; as a rule, active = well fitted curve in the direction sought with a large enough effect; inconclusive = small, poorly fitted or top-dose-only effect, or another doubt; inactive = no such curve, though single readings can be large; an effect the other way counts as inactive or inconclusive.

The nature of experiment [1]: HPAF-II 24hr Apoptosis Induction qHTS against the NCATS CANVASS Library (AID 1347356). In short, it runs like this:
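500 HPAF-II cells/well; compounds in 11-pnt qHTS; 24 h, 37 C/5% CO2; Caspase-Glo 3/7 added, 15 min RT dark; luminescence read. Doxorubicin control.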
In general terms: In qHTS, concentration-response curves come from the screen itself.

Experiment [2] in a line: HEK293 18hr Apoptosis Induction qHTS against the NCATS CANVASS Library (AID 1347357). Note: potency is the fitted concentration of half-maximal effect. In short, it runs like this: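 Caspase-Glo 3/7 luminescence (15 min, room temperature) measured apoptosis after an 18-hour, 37 degrees C exposure of HEK293 cells (500 cells/well) to compounds in 11 points.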
Experiment [3] can be described thus: HPAF-II 12hr Apoptosis Induction qHTS against the NCATS CANVASS Library (AID 1347358). In short, it runs like this:
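Caspase-Glo 3/7 luminescence (DEVD substrate) reports caspase activity in HPAF-II cells after 12 h compound treatment at 37 degrees C. Compounds were tested in an 11-point series. Doxorubicin served as control.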

A short description of experiment [4]: HPAF-II 18hr Apoptosis Induction qHTS against the NCATS CANVASS Library (AID 1347360). In short, it runs like this:
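Caspase-3/7 activation was measured with luminescent Caspase-Glo 3/7 reagent (15 min, RT) in HPAF-II cancer cells (500 cells/well). Before detection, cells had been treated for 18 h at 37 C with compounds (11 points).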

Experiment [5] in a line: HEK293 12hr Apoptosis Induction qHTS against the NCATS CANVASS Library (AID 1347361). In short, it runs like this:
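HEK293 cells (500/well, DMEM + 10% FBS) were exposed to natural products across an 11-point series for 12 hours at 37 degrees C. Caspase-3/7 activity was then measured with DEVD luciferase luminescence after 15 min at room temperature.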

Experiment [6] can be described thus: MCF7 Cancer Cell Toxicity qHTS against the NCATS CANVASS Library (AID 1347369). Note: potency is the fitted concentration of half-maximal effect. In short, it runs like this: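 Cytotoxicity was measured as CellTiterGlo luminescence (ATP) after 72 h at 37 °C. The cells were MCF7 at 500 per well, with an 11-point compound concentration series.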
Experiment [7] is described as follows: qHTS for ATAD5 Antagonist screened against the NCATS CANVASS Library (AID 1347370). Note: nearly all actives have a fitted effect of over 65% in size. Note: potency is the fitted concentration of half-maximal effect. In short, it runs like this: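 HEK293T-ATAD5 luc reporter, 2000 cells/well; 5hr attach; cpd + 10 uM 5-FUrd; 16hr 37C, 5% CO2. Readouts: CellTiter-Fluor fluorescence (1hr), then Amplite luciferase luminescence (30min RT).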
Experiment [8] can be described thus: J3T Cancer Cell Toxicity qHTS against the NCATS CANVASS Library (AID 1347371). Note: potency is the fitted concentration of half-maximal effect. In short, it runs like this: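 Dog glioma J3T, 500 cells/well; cpd 11-pt qHTS; 72 hr, 37C/5% CO2; CellTiterGlo ATP luminescence readout.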
The target in experiment [9] is Nuclear receptor subfamily 1 group I member 3 (Homo sapiens) (UniProt Q14994). Put plainly: qHTS for Constitutive Androstane Receptor (CAR) Antagonist screened against the NCATS CANVASS Library (AID 1347372). Note: potency is the fitted concentration of half-maximal effect. In short, it runs like this:
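Cells were seeded and left 4hr to attach, then received compound at 11 concentrations and 50 nM CITCO. Following 24hr incubation, fluorescence viability and luciferase luminescence were read sequentially.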

The target is the same in experiment [10]. Description: qHTS for Constitutive Androstane Receptor (CAR) Agonist screened against the NCATS CANVASS Library (AID 1347373).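 Note: every well also contained 1.5 µM PK11195 alongside the test compound.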 In short, it runs like this: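 Luciferase read-out (ONE-Glo, 30 min RT) of CYP2B6-2.2kb promoter activity in double-stable HepG2-hCAR cells after 24hr compound exposure with 1.5uM PK11195 present; viability measured first by CellTiter-Fluor.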

Experiment [11] can be described thus: 10-beta competent E. coli microbial cell viability qHTS against the NCATS CANVASS Library (AID 1347376). Note: series mostly up to about 46 µM. In short, it runs like this: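 Luminescence from BacTiter-Glo ATP detection served as the viability read-out; bacteria (0.2 OD) had been incubated overnight at 37C with pin-transferred compounds at 11 concentrations.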
Experiment [12] can be described thus: Cytotoxicity qHTS for assessment of Hepg2 cells membrane integrity screened against the NCATS CANVASS Library (AID 1347387). In short, it runs like this:
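LDH release read by fluorescence (560 nm ex/590 nm em) after CytoTox-ONE addition and 10 min RT; signal tracks lysed cells. HepG2, 2000 cells/well, plated overnight; compound 5 hr, 37C, 5% CO2, final 0.59 nM - 46 uM, 11 points.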

The nature of experiment [13]: qHTS for Activators of p53 Stress Response Pathway screened against the NCATS CANVASS Library (AID 1347388). Note: potency is the fitted concentration of half-maximal effect. In short, it runs like this:
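p53RE-bla HCT-116 cells (4000/well) were plated 5 h at 37C, exposed to compounds for 16 h at 37C over an 11-point concentration series, then loaded with CCF4 for 2 h at room temperature; 460/530 nm emission ratio read.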

Experiment [14] in a line: qHTS for activators of dead-cell proteases activity screened against the NCATS CANVASS Library (AID 1347392).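 Note: luminescence from protease leaking out of membrane-damaged cells cleaving impermeant substrate; rising signal means more cytotoxicity.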 In short, it runs like this:
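Cytotoxicity in HepG2 cells was assessed by released protease cleaving AAF-aminoluciferin, with luminescence as signal. Exposure lasted 5 h at 37C across an 11-point series.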

A short description of experiment [15]: Viability qHTS for inhibitors of the SERCaMP assay screened against the NCATS CANVASS Library (AID 1347400). Note: nearly all actives have a fitted effect of over 70% in size. Note: potency is the fitted concentration of half-maximal effect. In short, it runs like this:
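CellTiter-Glo luminescence readout after 48 h compound exposure (11-pnt qHTS series) of SH-SY5Y-GLuc SERCaMP MJH297 cells seeded at 1000 cells/well; bortezomib positive control.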

The nature of experiment [16]: HPAF-II Cancer Cell Toxicity qHTS against the NCATS CANVASS Library (AID 1347346). Note: nearly all actives have a fitted effect of over 55% in size. Note: potency is the fitted concentration of half-maximal effect. In short, it runs like this: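 1000 HPAF-II cells/well; 4 h pre-incubation; 11-pnt compound titration; 72 h, 37 degrees C/5% CO2; CellTiter-Glo, 15 min RT; luminescence read.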
Experiment [17] deals with NAD(P)H diaphorase (Clostridium kluyveri). Description: Diaphorse counterscreen qHTS: Assay Interference Panel against the NCATS CANVASS Library (AID 1347362). In short, it runs like this:
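Clostridium kluyveri diaphorase in PBS with 0.01% Tween-20 was preincubated 15 min at room temperature in the dark with compounds (11-point series). Resorufin fluorescence (ex 525/20, em 598/25) was read 5 min after adding resazurin/NADH.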
In general terms: The purpose of a counterscreen is to sort out artefacts and off-target activity.

In experiment [18] the target is Luciferin 4-monooxygenase (Photinus pyralis) (UniProt P08659). Description: Firefly luciferase counterscreen qHTS: Assay Interference Panel against the NCATS CANVASS Library (AID 1347363). Note: series mostly up to about 57 µM. In short, it runs like this: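 Purified P. pyralis luciferase was added to compounds (11-point series) preincubated 15 min at room temperature with substrate containing 0.013 mM D-luciferin and 0.013 mM ATP; luminescence was read after 5 min.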
Chain of Luciferin 4-monooxygenase (Photinus pyralis) (P08659 whole entry, looked up): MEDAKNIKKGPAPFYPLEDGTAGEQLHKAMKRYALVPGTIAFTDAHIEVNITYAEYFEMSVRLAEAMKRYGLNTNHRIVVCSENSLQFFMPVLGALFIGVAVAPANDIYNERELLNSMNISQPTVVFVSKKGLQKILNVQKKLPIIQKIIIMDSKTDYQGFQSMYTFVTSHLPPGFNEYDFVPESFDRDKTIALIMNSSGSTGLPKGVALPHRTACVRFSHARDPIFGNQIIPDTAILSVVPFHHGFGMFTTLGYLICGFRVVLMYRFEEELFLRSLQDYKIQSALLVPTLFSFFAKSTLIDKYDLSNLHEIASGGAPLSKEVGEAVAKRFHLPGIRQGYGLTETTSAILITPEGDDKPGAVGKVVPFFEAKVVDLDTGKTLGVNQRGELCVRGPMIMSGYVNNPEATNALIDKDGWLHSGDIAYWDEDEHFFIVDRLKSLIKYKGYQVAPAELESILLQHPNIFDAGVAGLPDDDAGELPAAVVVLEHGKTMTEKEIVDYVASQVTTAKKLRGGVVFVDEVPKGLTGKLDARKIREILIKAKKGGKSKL

Experiment [19] is described as follows: qHTS for Hypoxia signaling pathway (HIF-1) agonists against the NCATS CANVASS Library (AID 1347375). In short, it runs like this:
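Read-out: beta-lactamase FRET (CCF4-AM, ex 405, em 460 and 530 nm) after 2 h at room temperature. ME-180 cells stably carrying HRE-bla were treated 17 h at 37C with compounds in an 11-point concentration series.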

Chain of Nuclear receptor subfamily 1 group I member 3 (Homo sapiens) (Q14994 whole entry, looked up): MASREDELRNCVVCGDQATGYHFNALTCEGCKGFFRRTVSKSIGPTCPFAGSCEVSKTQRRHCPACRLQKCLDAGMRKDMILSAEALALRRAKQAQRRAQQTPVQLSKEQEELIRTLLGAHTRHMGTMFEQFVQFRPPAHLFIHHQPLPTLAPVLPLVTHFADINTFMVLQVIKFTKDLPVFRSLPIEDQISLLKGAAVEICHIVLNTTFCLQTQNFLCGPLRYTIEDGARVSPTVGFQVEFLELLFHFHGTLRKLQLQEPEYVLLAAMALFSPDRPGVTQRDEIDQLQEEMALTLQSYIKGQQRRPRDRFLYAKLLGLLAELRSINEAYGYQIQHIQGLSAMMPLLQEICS

`O=C(OC[C@H]1O[C@@H](OC(=O)c2cc(O)c(O)c(O)c2)[C@H](OC(=O)c2cc(O)c(O)c(O)c2)[C@@H](OC(=O)c2cc(O)c(O)c(O)c2)[C@@H]1OC(=O)c1cc(O)c(O)c(O)c1)c1cc(O)c(O)c(O)c1`: the result in experiment [1], in [5], in experiment [11] and in experiment [12] was inactive. The Potency result in experiment [2], in experiment [3], in [4], in experiment [6], in experiment [7] and in experiment [8] was “inactive” each time. In addition, the Potency result in experiment [9], in experiment [10] and in experiment [14] was “inactive” in each case. In addition, the results for the Potency in [13] and in experiment [15] were 11.7 µM (active) and 34 µM (active), respectively.

On to `C/C(=C\[C@H](C)C(=O)CCCC1CC(=O)NC(=O)C1)[C@@H]1OC(=O)/C=C/CC/C=C/[C@H](O)[C@@H](O)[C@@H]1C`, for which the Potency is 1.33 µM (active) in experiment [16], 2.63 µM (active) in [7], 3.31 µM (active) in experiment [9] and 3.81 µM (active) in experiment [15]. The outcome in experiment [1], in experiment [5], in [19], in experiment [11] and in experiment [12] was inactive. The Potency result in experiment [2], in experiment [3], in experiment [4], in experiment [17], in experiment [18] and in experiment [10] was “inactive” throughout. Also, the Potency result in experiment [13] and in experiment [14] was “inactive” each time.

Turning to `O=C1CC(c2ccc(O)cc2)Oc2cc(O)cc(O)c21` (stereo not given), the Potency result in experiment [16], in experiment [2], in [3], in experiment [4], in experiment [17] and in [18] was “inactive” each time. Also, the Potency entry in experiment [6], in experiment [7], in [8], in [9], in experiment [10] and in experiment [13] was “inactive” throughout. Also, the Potency entry in experiment [14] and in [15] was “inactive” each time. In addition, the call in experiment [1], in experiment [5], in experiment [11] and in experiment [12] was inactive.

As to `C/C=C1/CN2C3CC1C1C=CC(=O)N4c5ccccc5[C@@]3(C[C@@H]2C2=C[C@H]3C5CC6N(CC[C@@]67c6ccccc6N(C2=O)[C@@H]37)C/C5=C/C)[C@H]14` (stereo not given in full), the Potency in [16] was 5.95 µM (active); in experiment [2], 26.4 µM (active); in [6] it was 16.5 µM (active); in [7] it was 5.24 µM (active); in [8] it was 20.9 µM (active); in experiment [15] it was 19.1 µM (active). Moreover, the Potency entry in experiment [17], in experiment [18], in experiment [10] and in experiment [14] was “inactive” each time. In addition, the compound was classed as inactive in experiment [19], in experiment [11] and in [12].

Take `CC1=C2CC[C@]3(C)[C@H](CC=C4[C@@H]5CC(C)(C)CC[C@@H]5C(=O)[C@H](O)[C@]43C)[C@@]2(C)C=C(O)C1=O`: the compound was classed as inactive in experiment [1], in experiment [5], in experiment [19], in experiment [11] and in [12]. In addition, the Potency entry in experiment [2], in experiment [3], in [4], in experiment [17], in [18] and in experiment [6] was “inactive” throughout. The Potency result in [8], in experiment [9], in experiment [10], in experiment [13], in [14] and in experiment [15] was “inactive” each time.
